# Source: PubChem BioAssay (NCI)
# This is part of a sample that, as a whole, favours compounds with a hit. Of some 83,000 tested, about 20% had one in any assay.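 The endpoint reported here, percent growth, reads 100 for growth as untreated, 0 for no net growth and -100 for all cells dead.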 Values without a mark were called inactive. The source made the active and inactive calls. The calls were made as follows: active = growth percent below 10; inactive = the rest.
# Experiments:
# Assay in all cases: NCI-60 one-dose screen, 48 h (100 = growth as untreated, 0 = no growth, -100 = all killed)
# Conditions in all cases: 10 µM unless noted
# NCI-H23 lung = tested on: NCI-H23 lung
# NCI-H226 lung = tested on: NCI-H226 lung
# NCI-H322M lung = tested on: NCI-H322M lung
# HOP-62 NSCLC = tested on: HOP-62 NSCLC
# NCI-H460 lung = tested on: NCI-H460 lung
# NCI-H522 lung = tested on: NCI-H522 lung
# A549/ATCC NSCLC = tested on: A549/ATCC NSCLC
# 786-0 renal = tested on: 786-0 renal
# COLO 205 colon = tested on: COLO 205 colon
# HOP-92 NSCLC = tested on: HOP-92 NSCLC
Compound,growth (NCI-H23 lung),growth (NCI-H226 lung),growth (NCI-H322M lung),growth (HOP-62 NSCLC),growth (NCI-H460 lung),growth (NCI-H522 lung),growth (A549/ATCC NSCLC),growth (786-0 renal),growth (COLO 205 colon),growth (HOP-92 NSCLC)
O=C(Cn1cncn1)Nc1ccc(-c2nc3ccccc3s2)cc1,87.5%,75%,101%,102%,97%,87.5%,88.1%,95.6%,107%,–
CCOc1cc2ncc(C#N)c(Nc3ccc(OCc4ccccn4)c(Cl)c3)c2cc1NC(=O)/C=C/CN(C)C,39.9%,47.2%,0.942% (active),38.6%,-62.2% (active),6.98% (active),22.3%,-74.7% (active),27.4%,–
CCN1CCN(c2cc(C)nc(N(CCCNc3ccnc4cc(Cl)ccc34)Cc3cccs3)n2)CC1,49%,57.6%,12%,-25.4% (active),5.44% (active),8.27% (active),20.1%,-71.8% (active),-80.2% (active),–
C[C@@H](N)c1ccc(C(=O)Nc2ccnc3[nH]ccc23)cc1,45%,51%,41.5%,13.9%,47.9%,11%,14.8%,33.2%,5.34% (active),–
CN1CCC(CNc2ccc3ncc(-c4cccc(OC(F)(F)F)c4)n3n2)CC1,-14.9% (active),-8.6% (active),8.29% (active),-53.1% (active),-45.8% (active),-69.7% (active),-38.4% (active),-81.6% (active),-88.6% (active),–
O=C(Nc1cccc(Cl)c1)Nc1ncc(CCNc2ncnc3ccsc23)s1,30.6%,10.8%,55.5%,11.8%,20.1%,13%,14.9%,42.1%,-4.76% (active),–
COc1cc2ncnc(Nc3ccc(O)cc3)c2cc1OC,104%,95.2%,12.4%,86.5%,103%,11%,45.8%,83.4%,115%,–
Cc1sc2c(c1C)c(=O)nc1c(-c3nc(-c4ccccc4)cs3)n[nH]n12,91.9%,89.9%,101%,92.4%,96.2%,94.3%,93%,103%,102%,–
CO/C=C/C(=O)c1cc2cnc3c(=N)cc(NC(=O)C(C)C)c([nH]1)c23,-11.9% (active),-40.3% (active),-13.2% (active),-18.7% (active),5.42% (active),23.8%,19.3%,-44.6% (active),-33.8% (active),–
Cc1cc(Oc2ccccc2)ccc1Nc1ncnc2ccc(-c3cnc(Cl)c(NS(C)(=O)=O)c3)cc12,28.5%,36.9%,0.949% (active),28.2%,18%,32.1%,11%,16.8%,12.1%,–
Cc1cccc(Cl)c1NC(=O)c1cnc(Nc2cc(N3CCOCC3)cc(S(C)(=O)=O)c2)s1,81.5%,66%,-6.54% (active),11.8%,71.4%,7.33% (active),-0.245% (active),11.6%,-6.99% (active),–
COc1cc2cc(NCc3ccc(F)cc3)nc(C)c2cc1OC,26.5%,48.5%,52.5%,54.7%,26.4%,59.9%,47.9%,32.2%,34.2%,–
Cc1ccc(-c2cc3c(SCC(=O)Nc4cc(C(F)(F)F)ccc4Cl)nccn3n2)cc1,74.2%,54%,31%,43.3%,14.2%,42.7%,36%,54.7%,27%,–
CC12O[C@H](C[C@@H](OC(=O)CCC(=O)O)[C@H]1O)n1c3ccccc3c3c4c(c5c6ccccc6n2c5c31)C(=O)NC4=O,12.3%,9.15% (active),34.3%,13.5%,20.2%,21%,13.8%,36.8%,-16.4% (active),–
CC(C)(C)c1nc(-c2cccc(NS(=O)(=O)c3c(F)cccc3F)c2F)c(-c2ccnc(N)n2)s1,63.6%,84.5%,90.3%,77.1%,74.4%,57.5%,53.6%,91.9%,-5.08% (active),92.9%
COc1cc(OC)c(C(=O)/C=C/c2cc3c(cc2OCc2ccccc2)OC(C)(C)CC3)cc1CC=C(C)C,48.2%,43.2%,79.6%,85.2%,78.6%,65.2%,32.9%,79.9%,84.7%,–
Cc1cc(N(CCNc2ccnc3cc(Cl)ccc23)Cc2ccc3c(c2)OCO3)nc(N2CCCC2)n1,20.8%,65.4%,13.5%,-25.8% (active),-9.96% (active),-28.7% (active),8.39% (active),-92% (active),-78.2% (active),–
C=CC(=O)Nc1cc2c(Nc3ccc(F)c(Cl)c3)ncnc2cc1OCCCN1CCOCC1,-54.4% (active),40.2%,-15.2% (active),12.1%,31.2%,-74.6% (active),22.9%,2.4% (active),8.89% (active),–
O=CC(OC(=O)c1ccccc1)C(OC(=O)c1ccccc1)C(COC(c1ccccc1)(c1ccccc1)c1ccccc1)OC(=O)c1ccccc1 (centres undefined),51.3%,76.4%,97.1%,99.8%,89.2%,40.4%,97.5%,–,57.2%,-54.6% (active)
Nc1c(Cl)cccc1[N+](=O)[O-],106%,101%,110%,98.8%,104%,118%,101%,109%,114%,–
O=C(Nc1cnn2ccc(N3CCC[C@@H]3c3cc(F)ccc3F)nc12)N1CC[C@H](O)C1,87.8%,93.8%,104%,71.8%,84.1%,70.5%,72.4%,91%,71.6%,–
COc1cc(Nc2ncc(F)c(Nc3ccc4c(n3)N(COP(=O)(O)O)C(=O)C(C)(C)O4)n2)cc(OC)c1OC,29.7%,-14.6% (active),–,2.67% (active),25.4%,-28.5% (active),0.294% (active),-23.8% (active),-22.8% (active),–
CC1=CC2c3oc(-c4ccccc4)c(C(=O)c4ccccc4)c3CNC2C=C1 (centres undefined),95%,83.8%,–,74.5%,100%,57.7%,74.2%,111%,109%,97.5%
CC[n+]1c(/C=C/C=C2\N(C)c3ccccc3C2(C)C)sc2ccccc21,20%,20%,–,11.7%,7.56% (active),9.12% (active),11.9%,14.8%,-59.2% (active),-3.67% (active)
O=C(O)C1(Cc2cccc(Nc3nccs3)n2)CCC(Oc2cccc(Cl)c2F)CC1 (centres undefined),66%,82.8%,–,49.8%,15.2%,-3.77% (active),41.9%,75%,59.5%,102%
COc1ccc(-c2ccc3c(N4CCOC[C@@H]4C)nc(N4CCOC[C@@H]4C)nc3n2)cc1CO,20.3%,-9.74% (active),–,-12.9% (active),8.4% (active),8.31% (active),-12.6% (active),2.33% (active),-14.1% (active),-21.1% (active)
